# Measurements reported in the supplement of paper PMC3334620.
# The full ranking holds about 33,000 sequences; the median of “E-score (-0.5 to 0.5)” is about -0.016, and the highest 2% start at about 0.32. For the sample, the highest values were picked, then their nearest neighbours and some sequences at random.
# Molecular target: T1, Stp1 (UniProt B3LFK1)
# T1 sequence: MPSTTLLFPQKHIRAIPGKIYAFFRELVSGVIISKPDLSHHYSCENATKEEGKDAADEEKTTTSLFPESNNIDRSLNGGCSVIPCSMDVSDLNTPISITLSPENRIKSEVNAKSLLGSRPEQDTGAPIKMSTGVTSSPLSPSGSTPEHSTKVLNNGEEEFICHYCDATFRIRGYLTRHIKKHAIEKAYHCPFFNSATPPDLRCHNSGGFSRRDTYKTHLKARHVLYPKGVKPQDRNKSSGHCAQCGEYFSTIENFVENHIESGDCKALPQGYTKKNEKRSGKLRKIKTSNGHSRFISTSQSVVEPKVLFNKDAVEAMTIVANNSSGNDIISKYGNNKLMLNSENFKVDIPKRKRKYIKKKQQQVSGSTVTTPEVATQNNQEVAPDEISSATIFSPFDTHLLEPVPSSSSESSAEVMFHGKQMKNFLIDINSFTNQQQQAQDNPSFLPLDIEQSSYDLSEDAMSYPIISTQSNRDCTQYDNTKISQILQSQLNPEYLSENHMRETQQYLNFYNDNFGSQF
# Assay: PBM E-score (8-mer binding enrichment) (E-score (-0.5 to 0.5)); higher = stronger / more preferred TF binding
# Conditions: protein concentration: 200 nM; construct: GST-full length
# Procedure: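 Universal 'all 10-mer' protein binding microarrays (Agilent AMADID 015681) probed with GST-tagged S. cerevisiae TFs (full-length or DBD) made by in vitro transcription/translation (PURExpress), about 100-200 nM. Bound TF was detected with fluorescent anti-GST. Each ungapped 8-mer (which stands for itself and its reverse complement) is scored by the PBM enrichment score (E-score), a modified Wilcoxon-Mann-Whitney statistic from -0.5 to +0.5, computed with the Universal PBM Analysis Suite. Scale: above 0.35 generally sequence-specific binding.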
row,Sequence,PBM E-score
1,ATTCCGTA,0.106
2,AGTTGACC,-0.0773
3,ATCCGTGC,0.41
4,CAGCGGGA,-0.174
5,ATCAGGTC,-0.114
6,AGTGGCAC,0.209
7,CTACGGAA,0.0958
8,CGGCGGCC,0.214
9,CCATGAGA,-0.118
10,AGAGAGAA,-0.198
11,GAAATGCA,-0.0558
12,GCGTATGA,0.09
13,GGACGGCA,0.441
14,GACGGCAA,0.325
15,ACGGCGGA,0.314
16,ATGCCACA,0.243
17,AGCCGTAA,0.31
18,CATATTCC,-0.14
19,GTGGGCAA,-0.0572
20,AGGCGGGA,-0.183
21,AGGCGATC,0.128
22,TGGTGAAA,0.0915
23,GCCTTGTA,0.354

row,Sequence,PBM E-score
1,CCCGGCAA,0.0207
2,GAACTGAC,0.0623
3,CGGCAGCC,0.216
4,ATCTCTTG,-0.137
5,ACGCCGTC,0.41
6,CGAGGAGA,-0.162
7,CCGTATAA,0.341
8,ACCGCAAC,-0.0924
9,ATTCCTCA,0.0196
10,GACGGAAC,-0.0397
11,AGGCGCCC,0.232
12,TATAGCGA,-0.151
13,GCAACCTA,0.081
14,ACCTGGAT,-0.266
15,GAAGCGTC,-0.0144
16,AACGGGGC,0.186
17,AGGACGGC,0.324
18,AGCCGAGG,0.142
19,AACGAGAA,0.00842
20,GATGGCGC,0.145
21,CCTACGGA,-0.13
22,AAACGCCT,0.141
23,GAAGCTGC,-0.188

row,Sequence,PBM E-score
1,AGCTTCAC,-0.221
2,ACCTTTCG,-0.121
3,GATAGGGC,0.0849
4,CCGCGTAG,0.25
5,ATCGCGCG,0.235
6,CGTAGGAA,-0.0469
7,ACGGTTAA,0.0599
8,ACCGCCGG,-0.0408
9,GGCCGCAC,0.289
10,CCGTTCCG,0.318
11,TGGTTACA,-0.0623
12,CTCGAAAG,-0.053
13,AGTCTGTA,-0.18
14,CGAGCGGA,0.114
15,GAAACGGC,0.462
16,CCTTGCGC,0.138
17,AGACGGAT,0.14
18,CAGGCGTC,-0.00022
19,GCGTACGC,-0.0472
20,GCGTGCGA,-0.0235
21,ATCTCCTA,-0.214
22,CTGCATGC,0.12
23,AGGTTGCC,-0.0941

row,Sequence,PBM E-score
1,CCGGCTCG,-0.0179
2,ACGGCGAC,0.467
3,AAGAGCGA,-0.231
4,CATGCCGC,0.427
5,GTCGGCTA,-0.0709
6,CTGAAGGC,-0.14
7,ACATGCCG,0.369
8,GTGCCTTA,0.367
9,AGGGATTG,-0.0197
10,GAGACGTA,-0.074
11,GCTTGGAA,-0.00205
12,CCCGCATA,0.21
13,CCAGCGCC,0.235
14,GCACTAAC,0.042
15,CCGCGGCA,0.441
16,ACCGGCGG,0.0942
17,GGCCGTAC,0.424
18,GGGCGGCA,0.356
19,AGCCTTCA,0.108
20,CAACGGAG,-0.0687
21,GCGATGCA,-0.156
22,ATGGCATA,0.226
23,CGGACCGA,0.0676

row,Sequence,PBM E-score
1,GGCGGCGA,0.276
2,GGCACAAA,0.374
3,TAACAGCA,0.174
4,GGACGGCC,0.16
5,CGGTGCAG,-0.0834
6,CAGCCACA,0.161
7,AAAGGTAC,-0.00049
8,AAGCCGCA,0.386
9,GAGACGGA,0.065
10,AGAACGGC,0.387
11,ACAAGCGT,-0.135
12,CGCGCCCC,0.209
13,CGCCGAAC,0.347
14,AACAGAGC,0.00906
15,TATGCGGA,0.207
16,ATCCGCGG,0.13
17,CAAGAGCC,0.21
18,ATGGCAAA,0.197
19,GGGGCAAC,-0.107
